Only some compounds are listed: those with a hit (about 2.8% of all), similar ones and a draw of the others.
KDM5B inh: KDM5B demethylase inhibition; Q9UGL1; KDM5B demethylase, FDH-coupled NADH fluorescence (FDH is formaldehyde dehydrogenase); Potency, µM (doses to about 57.7 µM), actives largely listed as inhibitors; 220,000 tested, 2.6% active; AID 1347165; note: potency is the fitted concentration of half-maximal effect; 0% is about no effect; nearly all actives have a fitted effect of over 70% in size
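Here, H3K4me3 peptide (12.5 µM in substrate mix) is demethylated by KDM5BΔAP, 200 nM final, after 10 min compound exposure. Formaldehyde product is coupled through FDH (0.25 U/mL in mix) to NADH fluorescence; 30-min ΔRFU feeds dose-response curves.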
SNCA expr inh: SNCA gene expression inhibition; HEK-293 SNCA-luciferase knock-in, luminescence, 24 h; Potency, µM (doses to about 57.2 µM), inactives show at the highest dose activity change, negative = inhibition, actives largely listed as inhibitors; 140,000 tested, 0.17% active;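 note: potency is the fitted concentration of half-maximal effect; plate controls were DMSO cells for no effect and cell-free wells for full effect; nearly all actives have a fitted effect of over 45% in size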
SNCA viab count: cell viability loss counter-screen | 150,000 tested, 0.12% active | AID 1671193 | HEK-293-SNCA-luc viability, GF-AFC fluorescence, 24 h | Potency, µM (doses to about 57.1 µM), inactives show top-dose activity change, negative = cytotoxicity, usual class: cytotoxic;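 note: potency is the fitted concentration of half-maximal effect; 0% = DMSO-treated cells and -100% = medium-only wells without cells; nearly all actives have a fitted effect of over 30% in size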
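Cytotoxicity counterscreen: after 24 h compound treatment of genome-edited SNCA-luciferase HEK-293 cells, live-cell protease substrate GF-AFC read by fluorescence after 30 min; activity scaled between DMSO (0%) and medium-only (-100%), curves Hill-fitted.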
IP6K1 inhibitor: inhibitors of human IP6K1; 140,000 tested, 0.81% active; activity change, % (series mostly up to about 58 µM); IP6K1 kinase, ADP-Glo luminescence, 2 h; hits give low values; Q92551; in the data active = activity change below about -25%; note: % is set by controls: 0 for no effect and ±100 for the full control effect
Target sequence (Q92551 whole entry, looked up): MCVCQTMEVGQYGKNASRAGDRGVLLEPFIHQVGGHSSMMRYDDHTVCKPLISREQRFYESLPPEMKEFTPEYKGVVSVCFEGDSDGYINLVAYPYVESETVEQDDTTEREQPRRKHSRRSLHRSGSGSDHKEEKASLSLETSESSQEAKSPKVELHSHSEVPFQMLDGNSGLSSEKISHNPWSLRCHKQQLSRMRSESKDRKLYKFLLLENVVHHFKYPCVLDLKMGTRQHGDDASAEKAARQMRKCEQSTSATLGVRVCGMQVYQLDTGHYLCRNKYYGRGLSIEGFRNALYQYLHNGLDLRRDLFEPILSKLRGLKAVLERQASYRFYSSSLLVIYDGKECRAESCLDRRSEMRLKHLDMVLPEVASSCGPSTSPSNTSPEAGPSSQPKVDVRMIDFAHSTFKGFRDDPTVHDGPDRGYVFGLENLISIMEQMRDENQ
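ADP-Glo luminescence measures ADP made by human IP6K1 during a 2 h RT reaction with ATP/IP6 (mix at 1.3 mM/130 uM); top library doses 57.5 and 19.1 uM final.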
Active calls of the source: *; i = inactive; ? = inconclusive; . = no result shown; [ ] = dose if it differs, or a comment. Unless noted, calls come from the whole dose curve; as a rule, active = well fitted curve in the direction sought with a large enough effect; inconclusive = small, poorly fitted or top-dose-only effect, or another doubt; inactive = no such curve, though single readings can be large; an effect the other way counts as inactive or inconclusive.

SMILES	KDM5B inh	SNCA expr inh	SNCA viab count	IP6K1 inhibitor
CCN1C(=O)c2ccccc2S(=O)(=O)c2ccc(C(=O)NCc3ccc(F)cc3)cc21	i	-2%	4%	10
O=C(NCCCn1ccnc1)c1ccc(S(=O)(=O)Nc2ccccc2)cc1	i	.	.	.
Cc1ccc(-c2cc3c(=O)n(CCNC(=O)c4ccc(F)cc4Cl)ccn3n2)cc1C	32µM*	37%	-11%	-13
CCC(=O)N(C1CCOCC1)C1CCN(Cc2ccc(OC)cc2OC)CC1	i	-11%	1%	-1
CC(=O)Nc1cc(C(=O)NC2CCCCC2)c2ccc(C)nc2c1	22µM*	-18%	3%	9
CC(=O)Nc1cc(C(=O)N(C)Cc2ccco2)c2ccc(C)nc2c1	?	16%	2%	11
Cc1cc(N2CCN(Cc3nc(-c4cccc(Cl)c4)no3)CC2)cc(C)n1	i	-27%	-2%	2
O=C(CCc1nc2ccc(Cl)cc2[nH]1)N1CCc2nc3cc(-c4ccccc4)[nH]n3c(=O)c2C1	22µM*	?	4%	11
CCc1noc(-c2ccn3c(CNC(=O)CCc4ccc(OC)cc4)nnc3c2)n1	?	4%	3%	13
CC(=O)NCC(=O)N1CCCn2cc(-c3cccc(C#N)c3)nc21	i	-19%	-11%	10
O=C(c1cccnc1)N1CCC2(CNc3ccccc3[S+](=O)([O-])N2)C1 (configuration not stated)	i	28%	?	4
Cc1ccsc1C(=O)N[C@@H]1CN(c2ncccn2)C[C@H]1CN(C)C	32µM*	3%	0%	11
COc1ccc(C(=O)N2CCC(N3CCNC3=O)CC2)cc1	89µM*	31%[87.6 µM]	-2%[87.6 µM]	-22
O=C(CCC1CCN(c2cc(NC3CC3)ncn2)CC1)NCCN1CCCCC1	i	?	-8%	16
O=c1ccc(CN2CCOCC2)cn1CC1CC1	i	18%	0%	-6
O=C(NCc1nnc2cc(-c3nc(C4CC4)no3)ccn12)c1cccc(Cl)c1	14µM*	-24%	-12%	33
COc1ccc(-c2cn3nc(N4CCC(C(=O)Nc5cccc(OC)c5)CC4)sc3n2)cc1	?	2%	-10%	-17
CCN1CC(C(=O)N2CCN(Cc3cc(OC)ccc3OC)CC2)CC1=O (configuration not stated)	i	1%	-7%	-8
COc1ccc(-c2nc(N3CCOCC3)cc3c2CN(Cc2ccccc2)C3=O)cc1	i	59%[87.6 µM]	3%[87.6 µM]	13
O=C(NCc1ccc(F)cc1)c1nc(-c2cccnc2)c2ccccn12	112µM*	0%	-18%	-6
C[C@@H]1C(=O)O[C@H]2[C@H]1CC[C@@]1(C)Cc3sc(Nc4ccc(C(=O)O)cc4)nc3[C@@H](C)[C@H]21	35µM*	-19%[87.6 µM]	1%[87.6 µM]	15
COc1ncccc1-c1cnc2[nH]cc(CC(=O)Nc3ccccn3)c2c1	35µM*	67%[87.6 µM]	-23%[87.6 µM]	-16
Cc1cccc(N(C)C(=O)Cn2c(N3CCc4ccccc4C3)nc(C)cc2=O)c1	?	?	11µM*	18
FC(F)(F)c1cccc(Nc2ncc(-c3cccnc3)c3c2OCC3)c1	28µM*	-12%[87.6 µM]	-24%[87.6 µM]	22
COCCN1CCC2(CCC1=O)CCN(C(=O)NC1CCCCC1)CC2	i	1%	2%	31
SMILES	KDM5B inh	SNCA expr inh	SNCA viab count	IP6K1 inhibitor
CN1CC2(CCN(Cc3ccccn3)CC2)CC1C(=O)N1CCOCC1 (configuration not stated)	20µM*	44%	4%	-4
COc1cc(OC)c(OC)cc1CN1CCN(Cc2cc(OC)c(O)c(OC)c2)CC1	i	.	.	.
COc1ccc(OC)c(NC(=O)C2CC(=O)N(c3n[nH]c4cccc(F)c34)C2)c1 (configuration not stated)	32µM*	12%	3%	-2
COc1cc(C)c2c(c1C)C[C@H](C(C)C(=O)NCc1ccco1)CC2 (some centres not stated)	35µM*	-8%[87.6 µM]	-5%[87.6 µM]	14
O=C(c1ccc2cc[nH]c2c1)N1C[C@@H](CO)[C@H](c2ccccn2)C1	?	-3%	2%	-2
Cc1cc(C)cc(C(=O)NCCn2ccn3nc(-c4ccc(C)cc4C)cc3c2=O)c1	22µM*	102%	-1%	-1
N#Cc1nccnc1N1CCN(C2CCC3(CCNCC3)CC2)CC1	22µM*	6%	-25%	12
CC1(CCCCN2CCOCC2)COc2ccc(C(=O)NCc3ccc(F)cc3)cc2N1 (configuration not stated)	28µM*	-8%	5%	-1
CC(C)NC(=O)N[C@H]1CCN2C(=O)c3cc(-c4ccc(Cl)cc4)ccc3NC(=O)[C@H]12	32µM*	24%[87.6 µM]	3%[87.6 µM]	-3
Cc1ccc(C(=O)N2CCCC3(C2)C(=NC2CCCC2)NC(=O)N3c2cccnc2)cc1 (configuration not stated)	i	39%	2%	-9
O=C(Cc1cccc(F)c1)NCc1nnc2cc(-c3nc(C4CC4)no3)ccn12	28µM*	-23%	12%	-6
CN1CCN(c2ncnc3ccc(-c4ccc(C(=O)N(C)C)cc4)cc23)CC1	.	50%	-12%	.
COc1cc2c(cc1OC)C(C[C@H]1CN(S(=O)(=O)c3cccs3)CC[C@H]1CC(=O)O)=NCC2	28µM*	-27%	6%	6
Cc1cc(CNC(=O)C(C)Cn2nc(C)nc2C)c2[nH]c(-c3ccccc3)c(C)c2c1 (configuration not stated)	i	15%	-23%	13
Cc1ccc(CN(C)CC(=O)NC(=O)NC(C)(C)C)cc1	i	.	.	.
O=Cc1ccc(-c2ccc(F)cc2)cc1	89µM*	38%[87.6 µM]	6%[87.6 µM]	-12
N#Cc1ccc([S+](=O)([O-])N2CCC3(CC2)OCCN(CC2CCOCC2)C3=O)cc1	32µM*	-19%[87.6 µM]	4%[87.6 µM]	-3
CC(=O)N[C@H]1CO[C@H]2[C@@H]1OC[C@@H]2Nc1nccc(-c2cccc(F)c2)n1	35µM*	?	3%[87.6 µM]	-8
CCOc1ccccc1C(=O)NC(C)C(=O)N1CCN(c2ccccn2)CC1 (configuration not stated)	22µM*	?	8%	1
Cc1ccc(NC(=O)Cn2ccn3nc(-c4ccc(F)cc4)c(CO)c3c2=O)cc1	22µM*	6%	7%	-2
Cc1ccc(C(=O)NCc2nnc3cc(-c4nc(C(C)C)no4)ccn23)cc1F	7.1µM*	-22%	-15%	10
Cc1ccc(Cn2cc(-c3ccncc3)cc2C(=O)N(C)Cc2ccccc2)cc1	22µM*	-26%	?	-6
COc1ccc(NC(=O)Nc2cccc(-c3ccc(N4CCOCC4)nn3)c2)cc1F	?	20µM*	-26%	-14
CN1CCC2(C1)CN(CC1CCOCC1)c1ccc(C(=O)NCC(F)(F)F)cc12 (configuration not stated)	35µM*	3%[87.6 µM]	5%[87.6 µM]	4
Cc1cccc(NC(=O)[C@@H]2COCC(=O)N2Cc2ccc(F)cc2)c1	.	6%	-13%	-13
O=C1CC2(CCN(Cc3ccc(F)cc3)CC2)Oc2ccccc21	28µM*	9%[87.6 µM]	-8%[87.6 µM]	15
O=C(c1cccnc1)N1CCC(OC2CCN(Cc3cccnc3)CC2)CC1	i	1%	-4%	3
C=C(C)Cn1c(-n2nc(C)cc2C)nc2c1c(=O)n(CCOC)c(=O)n2C	i	.	.	.
OCC1CN(c2ncccn2)CC12CCN(C1CCSCC1)CC2 (configuration not stated)	32µM*	-1%	8%	15

Screening results as filed in PubChem BioAssay.
